Assay results taken from the supplement of paper PMC9135407.
Several values for one entry are separate records, joined by “and”; a condition that tells them apart may be missing. Equal entries are not always repeated. Structures can show the parent of a compound that is named as a salt. About 620 (11%) of roughly 5,800 compounds showed activity. This excerpt belongs to a sample that is enriched for actives. A number with no mark means an inactive call.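 How the source made its calls: active = score above a cut-off or among the top three wells of a plate; in these data no inactive exceeds 0.85.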

Tested on: primary human hepatic stellate cells (donor 1)
Assay: scaled lipid accumulation score (0 = DMSO-like, 1 = nortriptyline-like); higher = stronger HSC inactivation (lipid re-accumulation), active = hit call of the paper
Conditions: 48 h
[1] = library stock concentration: 1 mM
[2] = library stock concentration: 3.33 mM
[3] = library stock concentration: 10 mM

CCCCC(CC)CNC(=N)NC(=N)NCCCCCCNC(=N)NC(=N)NCC(CC)CCCC (stereo not drawn) [Alexidine dihydrochloride]
scaled lipid accumulation score: 0.586

CCCCC(C)(C)[C@H](O)/C=C/[C@@H]1[C@@H](C/C=C\CCCC(=O)O)[C@@H](O)C[C@H]1O [16,16-dimethyl Prostaglandin F2.alpha.]
scaled lipid accumulation score [1]: ≤ 0

O=[N+]([O-])c1cn2c(n1)OC[C@@H](OCc1ccc(OC(F)(F)F)cc1)C2
scaled lipid accumulation score [2]: ≤ 0
scaled lipid accumulation score [3]: ≤ 0

NC(=O)c1ccc([N+](=O)[O-])cc1Cl [Aklomide]
scaled lipid accumulation score [3]: 0.07

O=[N+]([O-])c1ccc2c(c1)S(=O)(=O)C=C2 [Stattic] [listing 1 of 2 here]
scaled lipid accumulation score [2]: 1.25 (active)

O=[N+]([O-])c1ccc2c(c1)S(=O)(=O)C=C2 [Stattic] [listing 2 of 2 here]
scaled lipid accumulation score [3]: 0.347

CCCCCCCC/C=C\CCCCCCCC(=O)NCC [Oleoyl Ethyl Amide]
scaled lipid accumulation score [1]: ≤ 0

O=c1[nH]cnc2[nH]ncc12 [Allopurinol Sodium]
scaled lipid accumulation score [2]: ≤ 0
scaled lipid accumulation score [3]: ≤ 0

CC(C)N(CC[C@H](c1ccccc1)c1cc(CO)ccc1O)C(C)C
scaled lipid accumulation score [2]: 0.012
scaled lipid accumulation score [3]: ≤ 0

CC(C)C(=O)Oc1ccc(CO)cc1[C@H](CCN(C(C)C)C(C)C)c1ccccc1 [Fesoterodine Fumarate]
scaled lipid accumulation score [2]: 0.256

CC(C)C(=O)Oc1ccc(CO)cc1[C@H](CCN(C(C)C)C(C)C)c1ccccc1.O=C(O)C=CC(=O)O [Fesoterodine Fumarate]
scaled lipid accumulation score [3]: 1.13 (active)

O=C(Cc1ccccc1Nc1c(Cl)cccc1Cl)Oc1ccc(-c2cc(=S)ss2)cc1
scaled lipid accumulation score [1]: ≤ 0

O=C(Nc1nc2ccccc2n1CCN1CCOCC1)c1cccc([N+](=O)[O-])c1 [IRAK-1/4 Inhibitor I]
scaled lipid accumulation score [3]: 0.485

C[C@H]1[C@H]2CC[C@H]3[C@@H]4CC=C5C[C@@H](N(C)C)CC[C@]5(C)[C@H]4CC[C@]23CN1C [Conessine]
scaled lipid accumulation score: 0.137

Cc1cc(C(C)Nc2ccccc2)c2nc(N3CCOCC3)cc(=O)n2c1 (stereo not drawn)
scaled lipid accumulation score (library stock concentration: 80 uM): ≤ -0.009
scaled lipid accumulation score (library stock concentration: 400 uM): ≤ -0.009 and ≤ -0.005
scaled lipid accumulation score (library stock concentration: 2 mM): ≤ -0.009 and ≤ -0.005
scaled lipid accumulation score [2]: ≤ 0
scaled lipid accumulation score [3]: ≤ 0 and ≤ -0.009 and ≤ -0.005

c1ccc(CN2CCC3(CCc4ccccc43)CC2)cc1 [L-693,403 maleate]
scaled lipid accumulation score [3]: 0.504

Cl.Cl.O=C(NCCCN1CCC2(CC1)OCc1ccccc12)[C@H]1CCCN1Cc1ccccc1
scaled lipid accumulation score [3]: 0.974 (active)

c1ccc(CN2CCC3(CCCc4ccccc43)CC2)cc1 [L-687,384 hydrochloride]
scaled lipid accumulation score [3]: 0.374

CC1(C)S[C@@H]2[C@H](N3C(=O)[C@@H](c4ccccc4)NC3(C)C)C(=O)N2[C@H]1C(=O)O [Hetacillin potassium]
scaled lipid accumulation score (library stock concentration: 4.7 mM): 0.007
scaled lipid accumulation score [3]: ≤ 0

CC(C)(C)CC(C)(C)c1ccc(O)c(Cc2ccc(Cl)cc2Cl)c1 [Clofoctol]
scaled lipid accumulation score [3]: ≤ -0.027

CC(=O)O[C@]1(C(C)=O)CC[C@H]2[C@@H]3C=C(C)C4=CC(=O)CC[C@]4(C)[C@H]3CC[C@@]21C [Megestrol acetate]
scaled lipid accumulation score: ≤ 0
scaled lipid accumulation score (library stock concentration: 5.2 mM): ≤ 0 and 0.036
scaled lipid accumulation score [3]: ≤ 0

CC(=O)O[C@]1(C(C)=O)CC[C@H]2[C@@H]3C=C(C)C4=CC(=O)CC[C@]4(C)[C@H]3CC[C@@]21C [Megestrol Acetate]
scaled lipid accumulation score [2]: ≤ 0
scaled lipid accumulation score [3]: ≤ 0

CC(=O)O[C@]1(C(C)=O)CC[C@H]2[C@@H]3C=C(C)C4=CC(=O)CC[C@]4(C)[C@H]3CC[C@@]21C
scaled lipid accumulation score [3]: ≤ 0

CC(=O)O[C@]1(C(C)=O)CCC2C3C=C(Cl)C4=CC(=O)CC[C@]4(C)C3CC[C@@]21C (stereo partly drawn) [Chlormadinone acetate]
scaled lipid accumulation score [3]: 0.968 (active)

CC(=O)O[C@]1(C(C)=O)CC[C@H]2[C@@H]3C=C(Cl)C4=CC(=O)CC[C@]4(C)[C@H]3CC[C@@]21C [Chlormadinone acetate]
scaled lipid accumulation score (library stock concentration: 4.5 mM): 0.064
scaled lipid accumulation score (library stock concentration: 4.9 mM): 0.08

CC(C)n1cnc2c(NCc3ccccc3O)nc(NCCCO)nc21 [Cdk Inhibitor, p35]
scaled lipid accumulation score [2]: ≤ 0

N[C@@H](Cc1cc(I)c(Oc2cc(I)c(O)c(I)c2)c(I)c1)C(=O)O
scaled lipid accumulation score [3]: ≤ 0

N[C@@H](Cc1cc(I)c(Oc2cc(I)c(O)c(I)c2)c(I)c1)C(=O)O [L-Thyroxine]
scaled lipid accumulation score [2]: ≤ 0
scaled lipid accumulation score [3]: ≤ 0

N[C@@H](Cc1cc(I)c(Oc2cc(I)c(O)c(I)c2)c(I)c1)C(=O)O [Levothyroxine]
scaled lipid accumulation score (library stock concentration: 2.6 mM): ≤ 0

c1ccc(C(OC2CCN(CCCc3nn[nH]n3)CC2)c2ccccc2)cc1
scaled lipid accumulation score [1]: ≤ 0

O=C1c2ccc(O)c(O)c2C(=O)c2c(O)ccc(O)c21 [Quinalizarin]
scaled lipid accumulation score [3]: ≤ 0

CCCCCCCCCCCCCCCCCC(=O)NCCO [Stearoyl Ethanolamide]
scaled lipid accumulation score [1]: ≤ 0

CC(C)OC(=O)CCC/C=C\C[C@@H]1[C@@H](/C=C/[C@H](O)C2Cc3ccccc3C2)[C@@H](F)C[C@@H]1O [AL 8810 isopropyl ester]
scaled lipid accumulation score [1]: ≤ 0

CCCCCCOC(=O)[C@]1(O)C[C@@H]2O[C@@]1(C)n1c3ccccc3c3c4c(c5c6ccccc6n2c5c31)C(=O)NC4
scaled lipid accumulation score (library stock concentration: 900 uM): 0.034
scaled lipid accumulation score [2]: ≤ 0
